PubChem BioAssay (NCI)
About 83,000 compounds went through this panel and 20% of them were active in at least one assay; those are over-represented in the sample as a whole.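 In brief: 96-well plates, 48 h treatment, single concentration, percent growth endpoint.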 A number with no mark means an inactive call. The source made the active and inactive calls. The calls were made as follows: active = growth percent below 10; inactive = the rest.

tested on: MDA-MB-231 breast; test: NCI-60 one-dose screen, 48 h (100 = growth as untreated, 0 = no growth, -100 = all killed); details: 10 µM

SMILES | growth
COc1ccc(-c2nn(-c3cccc(NC(=O)c4ccc(N5CCOCC5)c(C(F)(F)F)c4)c3)cc2-c2ccncc2)cc1Cl | 66.4%
CN1CC[C@@H](c2c(O)cc(O)c3c(=O)cc(-c4ccccc4Cl)oc23)[C@@H](O)C1 | 13.4%
Nc1nc(-c2ccccc2Cl)cc(-c2ccc(Cl)cc2Cl)n1 | 65%
Cc1[nH]nc2c1C(c1cnn(C)c1)C(C#N)=C(N)O2 (stereo not drawn) | 117%
O=C(N/N=C/c1cc2ccccc2c2ccccc12)c1cc(O)c(O)c(O)c1 | 68.4%
Cc1ccc(N=Nc2c(N)nc(N)[nH]c2=O)cc1C | 117%
CCCCCCCCCCCCCCCC(=O)OC1[C@@H](OC(=O)CCCCCCCCCCCCCCC)[C@@H](C(=O)N[C@@H](CCCCN)C(=O)OC)O[C@H]1n1cnc2c(=O)[nH]c(NC(=O)C(C)C)nc21 (stereo partly drawn) | 118%
Cc1cc(=O)n2nnc3c4ccccc4ccc3n12 | 71.4%
CN(Cc1ccccc1)Cc1ccc([N+](=O)[O-])cc1I | 101%
COc1ccc(-c2nsc3c2NC(=O)CC3c2ccc(F)cc2)cc1 (stereo not drawn) | 68.7%
COc1ccc(N2C(=O)C3c4[nH]c5ccc(OCc6ccccc6)cc5c4C4CCC(C(C)C)CC4C3C2=O)cc1 (stereo not drawn) | 101%
C#Cc1ccc(-n2c(/C=C/c3ccc(O)c(OC)c3)nc3ncccc3c2=O)cc1 | 98.5%
CCCCCCN1CCN(Cc2ccc(N(CC)CC)cc2)C(=O)C1=O | 44.4%
CC(C)N(CCNc1nc(C(Cl)(Cl)Cl)nc2cc(Cl)ccc12)C(C)C | -66.4% (active)
COc1ccc(-c2nn(-c3cccc(NC(=O)Nc4cc(C(F)(F)F)cc(C(F)(F)F)c4)c3)cc2-c2ccncc2)cc1Cl | -63% (active)
CCOC(=O)N1C/C(=C/c2ccc(Cl)cc2)C(=O)/C(=C/c2ccc(Cl)cc2)C1 | 68.3%
O=C1Nc2ccccc2C1=NC1CCCCC1 | 103%
O=C(N/N=C\c1cc(Cl)ccc1[N+](=O)[O-])c1ccco1 | 95%
Cc1c(Cl)cccc1NC(=O)c1sc2nc3c(cc2c1N)C(=O)CCC3 | 12.6%
O=C(O)c1ccc(P(=O)(O)O)c([N+](=O)[O-])c1 | 108%

SMILES | growth
O=C1N=NC2=C1c1c3ccccc3c(O)n1CC2 | 107%
COc1cc2cc3c(nc2cc1OC)CCN3Cc1ccc(NC(=O)Nc2ccc(F)cc2F)cc1 | 89%
Nc1c(C(=O)Nc2cccc(F)c2)sc2nc3c(cc12)C(=O)CCC3 | 40.8%
O=C1/C(=C\c2ccc(F)cc2)CN(C(=O)c2ccc([N+](=O)[O-])cc2)C/C1=C\c1ccc(F)cc1 | 0.131% (active)
Nc1c(C(=O)Nc2ccccc2)sc2nc3c(cc12)CCCC3 | 56%
CN(C)C=Nc1cc(Cl)ccc1Cl | 103%
Nc1c(C(=O)Nc2cccc(Br)c2)sc2nc3c(cc12)C(O)CCC3 (stereo not drawn) | 44.2%
O=C(Nc1nc2ccccc2s1)Nc1ccc([N+](=O)[O-])cc1Cl | 40.1%
COc1ccc([N+](=O)[O-])c(C(=O)O)c1 | 121%
COc1cc(OC)cc(-c2cncn2-c2ccc(-c3nc4cc(OC)cc(OC)c4s3)cc2)c1 | 66.5%
CC[C@H](C)C(=O)O[C@H]1CCC=C2C=C[C@H](C)C(CCC3C[C@@H](O)CC(=O)O3)[C@H]21 (stereo partly drawn) | 2.32% (active)
CCOC(=O)C1(CC(C)C)CCOC1=O (stereo not drawn) | 109%
O=C(CCCCC(=O)Nc1ccc2c(c1)/C(=C/c1ccc[nH]1)C(=O)N2)NO | 94.4%
COc1ccc(S(=O)(=O)Nc2c(/C=C\c3cc(OC)c(OC)c(OC)c3)ccc(OC)c2O)cc1 | 5.46% (active)
CC1=C(N2CCOCC2)C(N2CCOCC2)=C(C)C(=O)C1=O | 115%
c1ccc([I+]c2ccccc2)cc1 | 87.6%
CCOCC(=O)C(C#N)c1ccc(Cl)c(Cl)c1 (stereo not drawn) | 105%
O=C1c2ccc3c4c(ccc(c24)C(=O)N1CCNCc1ccccc1)C(=O)N(CCNCc1ccccc1)C3=O | 39.9%
COc1cc(C(=O)N2CCN(c3ccccc3OC)CC2)c(N)cc1OCCCN1CCN(c2ccccc2OC)CC1 | 80.3%

tested on: RXF 393 renal; test: as above; details: 10 µM

SMILES | growth
COc1ccc(-c2nn(-c3cccc(NC(=O)c4ccc(N5CCOCC5)c(C(F)(F)F)c4)c3)cc2-c2ccncc2)cc1Cl | 18.7%
CN1CC[C@@H](c2c(O)cc(O)c3c(=O)cc(-c4ccccc4Cl)oc23)[C@@H](O)C1 | 12.4%
Nc1nc(-c2ccccc2Cl)cc(-c2ccc(Cl)cc2Cl)n1 | 75.8%
Cc1[nH]nc2c1C(c1cnn(C)c1)C(C#N)=C(N)O2 (stereo not drawn) | 106%
O=C(N/N=C/c1cc2ccccc2c2ccccc12)c1cc(O)c(O)c(O)c1 | 75%
Cc1ccc(N=Nc2c(N)nc(N)[nH]c2=O)cc1C | 110%
CCCCCCCCCCCCCCCC(=O)OC1[C@@H](OC(=O)CCCCCCCCCCCCCCC)[C@@H](C(=O)N[C@@H](CCCCN)C(=O)OC)O[C@H]1n1cnc2c(=O)[nH]c(NC(=O)C(C)C)nc21 (stereo partly drawn) | 105%
Cc1cc(=O)n2nnc3c4ccccc4ccc3n12 | 98%
CN(Cc1ccccc1)Cc1ccc([N+](=O)[O-])cc1I | 88.2%
COc1ccc(-c2nsc3c2NC(=O)CC3c2ccc(F)cc2)cc1 (stereo not drawn) | 62.9%
COc1ccc(N2C(=O)C3c4[nH]c5ccc(OCc6ccccc6)cc5c4C4CCC(C(C)C)CC4C3C2=O)cc1 (stereo not drawn) | 102%
C#Cc1ccc(-n2c(/C=C/c3ccc(O)c(OC)c3)nc3ncccc3c2=O)cc1 | 100%
CCCCCCN1CCN(Cc2ccc(N(CC)CC)cc2)C(=O)C1=O | 7.71% (active)
CC(C)N(CCNc1nc(C(Cl)(Cl)Cl)nc2cc(Cl)ccc12)C(C)C | -19% (active)
COc1ccc(-c2nn(-c3cccc(NC(=O)Nc4cc(C(F)(F)F)cc(C(F)(F)F)c4)c3)cc2-c2ccncc2)cc1Cl | -12.6% (active)
CCOC(=O)N1C/C(=C/c2ccc(Cl)cc2)C(=O)/C(=C/c2ccc(Cl)cc2)C1 | 47.4%
O=C1Nc2ccccc2C1=NC1CCCCC1 | 107%
O=C(N/N=C\c1cc(Cl)ccc1[N+](=O)[O-])c1ccco1 | 115%
Cc1c(Cl)cccc1NC(=O)c1sc2nc3c(cc2c1N)C(=O)CCC3 | -16.4% (active)
O=C(O)c1ccc(P(=O)(O)O)c([N+](=O)[O-])c1 | 105%

SMILES | growth
O=C1N=NC2=C1c1c3ccccc3c(O)n1CC2 | 106%
COc1cc2cc3c(nc2cc1OC)CCN3Cc1ccc(NC(=O)Nc2ccc(F)cc2F)cc1 | 88.6%
Nc1c(C(=O)Nc2cccc(F)c2)sc2nc3c(cc12)C(=O)CCC3 | -14.3% (active)
O=C1/C(=C\c2ccc(F)cc2)CN(C(=O)c2ccc([N+](=O)[O-])cc2)C/C1=C\c1ccc(F)cc1 | -2.85% (active)
Nc1c(C(=O)Nc2ccccc2)sc2nc3c(cc12)CCCC3 | -24.3% (active)
CN(C)C=Nc1cc(Cl)ccc1Cl | 112%
Nc1c(C(=O)Nc2cccc(Br)c2)sc2nc3c(cc12)C(O)CCC3 (stereo not drawn) | -22% (active)
O=C(Nc1nc2ccccc2s1)Nc1ccc([N+](=O)[O-])cc1Cl | -17.7% (active)
COc1ccc([N+](=O)[O-])c(C(=O)O)c1 | 98.3%
COc1cc(OC)cc(-c2cncn2-c2ccc(-c3nc4cc(OC)cc(OC)c4s3)cc2)c1 | 58.1%
CC[C@H](C)C(=O)O[C@H]1CCC=C2C=C[C@H](C)C(CCC3C[C@@H](O)CC(=O)O3)[C@H]21 (stereo partly drawn) | 70.2%
CCOC(=O)C1(CC(C)C)CCOC1=O (stereo not drawn) | 118%
O=C(CCCCC(=O)Nc1ccc2c(c1)/C(=C/c1ccc[nH]1)C(=O)N2)NO | 76.8%
COc1ccc(S(=O)(=O)Nc2c(/C=C\c3cc(OC)c(OC)c(OC)c3)ccc(OC)c2O)cc1 | 33.5%
CC1=C(N2CCOCC2)C(N2CCOCC2)=C(C)C(=O)C1=O | 101%
c1ccc([I+]c2ccccc2)cc1 | 60.4%
CCOCC(=O)C(C#N)c1ccc(Cl)c(Cl)c1 (stereo not drawn) | 94.8%
O=C1c2ccc3c4c(ccc(c24)C(=O)N1CCNCc1ccccc1)C(=O)N(CCNCc1ccccc1)C3=O | 90.5%
COc1cc(C(=O)N2CCN(c3ccccc3OC)CC2)c(N)cc1OCCCN1CCN(c2ccccc2OC)CC1 | 92.5%
